Rows were chosen to be rich in hits. Some 4.8% of all compounds tested hit in one or more screens of this group.
ALR H2O2 inh – inhibitors of human ALR sulfhydryl oxidase, primary screen, biochemical, H2O2 detection, HRP-luminol luminescence, single point. FAD-linked sulfhydryl oxidase ALR (Homo sapiens), P55789. purified ALR, DTT oxidation. inhibition, % (concentration not given with the values). 3.8% of 290,000 active. AID 485317, 2010;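 active = mean replicate inhibition above about 79%, with every replicate also reaching it, limit read from the data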
Target sequence (P55789 whole entry, looked up): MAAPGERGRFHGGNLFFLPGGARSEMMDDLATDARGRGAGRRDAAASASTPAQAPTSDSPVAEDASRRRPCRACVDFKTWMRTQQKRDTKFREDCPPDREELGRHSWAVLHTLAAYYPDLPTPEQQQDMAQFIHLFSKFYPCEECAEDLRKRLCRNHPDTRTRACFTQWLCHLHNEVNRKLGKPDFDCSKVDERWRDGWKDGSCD
SUMO Mot1 rescue – yeast Mot1-301 growth rescue at high temperature, primary screen, SUMOylation pathway inhibitor project, S. cerevisiae, ATP luminescence, 38.5C | S. cerevisiae Mot1-301 growth rescue; percent above DMSO median, 100 means doubled | growth rescue, % at 18.8 µM | 1% of 320,000 active | AID 2716, 2010;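 active = every valid replicate shows activation above 250% relative to neutral control wells; inactive = the rest, any valid replicate at or below 250%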
HIF act – HIF pathway transcriptional activators, primary screen, cell-based, U2OS HRE-luciferase, luminescence. activation, % at 7.5 µM (by protocol). AID 1910, 2009. 0.32% of 300,000 active. U2OS HRE-luciferase reporter; normalized: DMSO 0%, desferrioxamine 100%;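 active = mean activation of at least 10% of the iron chelator positive control signal, with at least half of replicates also reaching 10%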
AI-2 QS modul – Vibrio harveyi AI-2 quorum sensing modulators, primary screen, JMH597 strain, luminescence/OD600 ratio. Vibrio harveyi JMH597 AI-2 luminescence/OD600 ratio, 9 h; stronger effect = lower value; strain lacks LuxN and CqsS sensors; 0 = neutral-control median. activity change, % at 7.5 µM. 0.4% of 300,000 active; in the data active = activity change below about -75%, passing the limit was not always enough;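 also: luminescence divided by OD600 gain over 9 h not by final OD600 alone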
Mot1 SUMO dose – growth restoration of Mot1-301 yeast on galactose, dose response, SUMO pathway inhibitor project, whole organism, S. cerevisiae, ATP luminescence, cherry-picked samples; shares compounds with SUMO Mot1 rescue; S. cerevisiae Mot1-301 galactose growth, 24 h; -100 = growth of slx-deleted rescue strain; growth activity, percent, % at 42 µM; 2,300 tested, under 10 active; AID 493004, 2010;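 active = Signal drops as the depositor expects, and the fitted half-maximal dose is no more than ten times the top valid tested dose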;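 also: more negative values mean stronger growth rescue toward the control strain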
Numbers stand for hits; 0 = inactive; ? = inconclusive; - = no result given; + = active, no number.

SMILES	ALR H2O2 inh	SUMO Mot1 rescue	HIF act	AI-2 QS modul	Mot1 SUMO dose
COc1ccc(/C=N/NC(=O)c2nnn(-c3nonc3N)c2-c2cccs2)cc1OC	0	399	0	0	0
CCS(=O)(=O)c1nc(S(=O)(=O)c2ccc(Cl)cc2)c(N2CCc3ccccc3C2)s1	0	444	0	0	0
COc1ccc(-c2nc3ccccc3n2Cc2ccccc2)cc1	-	0	0	0	-
COc1ccc(C)cc1S(=O)(=O)N1CCC(C(=O)NCCc2ccccc2)CC1	0	412.7	0	0	0
COC(=O)Oc1ccc(/C=N/NS(=O)(=O)c2ccccc2)cc1OC	0	627	0	0	0
COc1cc(NC(=O)CN2CCN(c3ccccc3F)CC2)cc(OC)c1	0	0	-	-	-
Cc1ccc(S(=O)(=O)CCC(=O)OCCOc2cccc(Br)c2)cc1	0	0	-	-	-
CCCCn1c(N)c(N(CC(C)C)C(=O)c2cc(-c3ccc(F)cc3)nc3ccccc23)c(=O)[nH]c1=O	-	491	0	0	0
CS(=O)(=O)Cc1ccc(C(=O)N2CCN(C(=O)c3cccs3)CC2)cc1	0	0	-	-	-
CC(C)NC(=O)N(C)C[C@H]1Oc2c(cccc2N(C)C)C(=O)N([C@H](C)CO)C[C@@H]1C	0	0	-	-	-
O=C(CCCn1c(=O)[nH]c2ccsc2c1=O)Nc1ccc(F)cc1	0	0	0	0	-
COc1ccc(-c2noc(CSc3nc(N)cc(=O)[nH]3)n2)cc1	0	0	0	0	-
O=S(=O)(NCc1cccc(C(F)(F)F)c1)NCc1ccccc1F	0	+	0	0	0
O=C(CCc1ccccc1)NCc1ccccc1	0	0	0	0	-
Cc1cccc(NC(=O)CSCC(=O)N2CCCc3ccccc32)c1	-	503	0	0	0
CCOC(=O)c1cccc(C2=CC(=O)CC(C)(C)C2)c1	0	0	-	-	-
CC(=O)Nc1cc2nn(-c3ccccc3)nc2cc1Cl	0	553	0	0	0
Cc1sc(NC(=O)CSC2=NCCS2)nc1-c1ccccc1	99	722	0	0	0
CN(C)c1ccnc2sc3c(NCC(O)CO)ncnc3c12 (configuration not stated)	0	616	0	0	0
CCOC(=O)N1CCN(S(=O)(=O)c2ccc(OC)c(Cl)c2)CC1	0	0	0	0	-
CCOC(=O)C(=NC1CCS(=O)(=O)C1)NNc1cc(Cl)ccc1Cl (configuration not stated)	?	0	0	0	-
COc1cccc(-c2ncc3ccccc3c2COC(=O)c2ccc(F)cc2)c1	0	0	-	-	-
Cn1ccc(-c2ccccc2)n1	0	0	0	0	-
Cc1ccc(C(=O)N2N=C(CC(C)C)CC2(O)C(F)(F)F)o1 (configuration not stated)	0	0	0	0	-
COc1ccc(NC(=O)CCCn2cnc3ccccc3c2=O)cc1	-	0	0	0	-
SMILES	ALR H2O2 inh	SUMO Mot1 rescue	HIF act	AI-2 QS modul	Mot1 SUMO dose
CCOC(=O)N1CCC(Nc2nc3ccccc3n3nnnc23)CC1	0	889	0	0	0
O=C(Cc1ccc(Cl)cc1)N1CCN(c2ccc(F)cc2)CC1	0	0	0	0	-
CC1CN(S(=O)(=O)c2cccc(C(=O)N=c3sccn3C)c2)CC(C)O1 (configuration not stated)	0	396	0	0	0
COc1ccc(OC)c(CCNC(=O)c2ccc3c(c2)N(Cc2ccc(F)cc2)CCS3)c1	0	365	0	-	0
COc1ccccc1-c1nnc(SCC(=O)Nc2ccc(N3CCOCC3)cc2)n1N	0	0	-	-	-
O=C(NCCc1c[nH]c2ccccc12)c1cc(S(=O)(=O)N2CCCCC2)ccc1N1CCOCC1	0	449	0	0	0
O=C(O)CCN1C(=O)c2ccccc2Sc2ncccc21	0	0	0	0	-
NS(=O)(=O)c1ccc(CCNS(=O)(=O)Cc2ccc(Cl)cc2)cc1	0	0	0	-	-
O=C(NNC(=O)c1csc(N2CCOCC2)n1)c1ccc(Cl)nc1	0	451.8	0	-	0
C=CCc1cccc(CNc2nc3ccccc3n2C)c1O	-	0	0	0	-
COCCN(C(=O)CCC(=O)Nc1cc(C)on1)C(C(=O)NC1CCCC1)c1ccc(C(C)C)cc1 (configuration not stated)	-	0	0	0	-
CC1=C(C(=O)N2CCCC(N3CCN(c4ccccc4F)CC3)C2)OCCO1 (configuration not stated)	0	0	0	0	-
O=[N+]([O-])c1ccc(-c2nc3ccc([N+](=O)[O-])cc3[nH]2)cc1	0	0	0	0	-
COc1ccc(OC)c(-c2cc(C(=O)Nc3c(C)nn(Cc4ccccc4Cl)c3C)no2)c1	0	571	0	0	0
O=C(CSc1nc(=O)n2ccccc2n1)NC1CCCCC1	0	0	0	0	-
CCc1ccc(NC(=O)CCc2ccc(C)o2)cc1	0	0	0	?	-
CCn1cnc2sc(-c3ccccc3)cc2c1=O	0	412.3	0	0	0
CCCCn1c(N)c(N(CCC(C)C)C(=O)C2CC(=O)N(c3ccccc3OCC)C2)c(=O)[nH]c1=O (configuration not stated)	0	0	0	0	-
CC(C)CC(=O)/C(=C\c1ccc(Cl)cc1Cl)n1cncn1	-	-	0	0	-
CC(C)CC(c1nnnn1C1CCCCC1)N1CCN(C(=O)c2ccco2)CC1 (configuration not stated)	-	706	0	0	0
O=C(Cn1[nH]c(=O)c2ccccc2c1=O)NCCN1C(=O)S/C(=C\c2ccccc2)C1=O	0	0	-	-	-
Cc1ccc(S(=O)(=O)N2CCN(C(=O)CSc3nc(N)cc(=O)[nH]3)CC2)c(C)c1	0	482	0	0	0
O=C(O)CC(NC(=O)OCc1ccccc1)c1ccc(Br)cc1 (configuration not stated)	0	585	0	0	0
COc1ccccc1-c1sc2ccccc2c1-c1ccc2c(c1)OCO2	0	998	0	0	0
CC1CCN(C(=O)Cn2cnc3c2c(=O)n(C)c(=O)n3C)c2ccccc2S1 (configuration not stated)	0	761	0	0	0
O=C(Nc1ccnn1C1CCN(Cc2c[nH]c3ccccc23)CC1)c1ccccc1	0	0	0	0	-
COc1ccc(CCC(=O)NNC(=S)Nc2cccc(C(C)=O)c2)cc1	0	+	0	0	0
COc1ccc(N2CCN(C(=O)C3CCCN(S(=O)(=O)c4ccc5c(c4)oc(=O)n5C)C3)CC2)cc1 (configuration not stated)	0	450	0	0	0
c1ccc2c(c1)nc(N1CCOCC1)c1nncn12	0	0	0	0	-
O=C1CC(c2ccccc2)CC(O)=C1C=NCCN1CCN(C(=O)Nc2ccccc2)CC1 (configuration not stated)	0	0	0	0	-

Source: PubChem (Broad Institute)
